FID counter: displaces DNA intercalator in HCV helicase counter-screen; DNA fluorescent intercalator displacement, fluorescence; 290,000 tested, 0.17% active; inhibition, % at 7.9 µM; in the data active means inhibition above about 37%;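 further: 0% = vehicle and 100% = reference compound; higher means more ethidium bromide displaced from hairpin DNA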
dFosB act-1: enhances mouse delta FosB homodimer DNA binding. AID 493131. purified delta FosB, TAMRA-CDK5 oligo fluorescence polarization; percent of positive-control signal above neutral wells. 340,000 tested, 0.99% active. P13346. activation, % at 25 µM;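 active means mean activation above about 17%, with every replicate also reaching it, limit read from the data, passing the limit was not always enough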
Target sequence (P13346 whole entry, looked up): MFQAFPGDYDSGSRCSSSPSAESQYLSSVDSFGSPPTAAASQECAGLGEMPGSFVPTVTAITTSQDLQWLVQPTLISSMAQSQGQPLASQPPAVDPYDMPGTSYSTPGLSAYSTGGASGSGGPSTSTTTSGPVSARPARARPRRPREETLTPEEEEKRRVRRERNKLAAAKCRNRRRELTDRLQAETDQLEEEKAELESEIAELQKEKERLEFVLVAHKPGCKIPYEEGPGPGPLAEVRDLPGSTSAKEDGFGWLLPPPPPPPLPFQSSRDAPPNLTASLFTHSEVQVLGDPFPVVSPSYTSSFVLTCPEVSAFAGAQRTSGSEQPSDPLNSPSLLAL
MEKK2 WT-MEK5: raises or lowers MEK5 binding to wildtype human MEKK2 PB1 domain; AID 1531; binding response (% of control), % at 10 µM; 290,000 tested, 1.1% active; bead flow cytometry, Alexa488-MEK5 binding to MEKK2 WT; actives lie on both sides; in the data active means binding response below about 67% or above about 130%
MEKK2 mut-MEK5: signal of MEK5 binding to mutant human MEKK2 PB1 domain. bead flow cytometry, Alexa488-MEK5 binding to MEKK2 mutant. percent response, % at 10 µM. 290,000 tested, 0.35% active; in the data active means percent response above about 24%, passing the limit was not always enough
MEKK3 PB1 HTS: raises or lowers MEK5 binding to the human MEKK3 PB1 domain. binding response (% of control), % at 10 µM. bead-based flow cytometry, Alexa488-MEK5 binding to MEKK3; actives lie on both sides; 0 = blocked by unlabeled MEK5, 100 = vehicle. AID 1529. 290,000 tested, 1.4% active;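 active means binding response more than 3 SD above or below the average of its plate-row segment, actives on both sides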;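 further: Alexa488 bead fluorescence after subtracting the streptavidin-only scavenger bead signal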
dFosB act-2: delta FosB (mouse) homodimer activation. shares compounds with dFosB act-1. purified delta FosB, TAMRA-CDK5 oligo fluorescence polarization; normalised: neutral wells 0, positive control 100. activation, % at 24.9 µM. 2,400 tested, under 10 active;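 active means highest replicate activation at or above 34% and every replicate reaching that threshold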;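 further: higher polarization means more probe DNA bound by delta FosB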
* = called active by the depositor; · = no result shown. Only some compounds are listed: those with a hit (about 2.9% of all), similar ones and a draw of the others.

SMILES	FID counter	dFosB act-1	MEKK2 WT-MEK5	MEKK2 mut-MEK5	MEKK3 PB1 HTS	dFosB act-2
Cc1c(C(=O)OCC(=O)NC(C)c2ccccc2)oc2ccccc12 (configuration not stated)	-25.8	19.5*	102.0	4.0	101.0	6.7
CN(C)CCCN(C(=O)/C=C/c1cccs1)c1nc2c(F)cccc2s1	13.3	-23.4	132.0	4.0	109.0	·
CC1=C(C(N)=O)C(c2cccnc2)n2nc(SCc3ccccc3Cl)nc2N1 (configuration not stated)	-2.1	101.1*	100.0	2.0	104.0	4.5
Cc1ccc(NC(=O)CN2C(=O)N/C(=C/c3ccc(N4CCOCC4)cc3)C2=O)cc1	-1.9	-2.3	109.0	3.0	108.0	·
CN(CC(=O)Nc1ccc(Cl)c(C(F)(F)F)c1)C(=O)/C=C/c1cccs1	·	28.5*	·	·	·	0.0
COC(=O)c1c(NC(=O)c2cccc([N+](=O)[O-])c2)sc(C(N)=O)c1C	1.0	28.8*	90.0	-9.0	91.0	-6.8
CC(C)CN(C(=O)COC(=O)C(C)N1C(=O)c2ccccc2C1=O)c1c(N)n(Cc2ccccc2)c(=O)[nH]c1=O (configuration not stated)	·	37.3*	·	·	·	2.9
O=C(N/N=C/c1cccc(O)c1)c1ccc(COc2cccc3cccnc23)cc1	-16.2	32.6*	102.0	2.0	108.0	0.1
O=C(Nc1ccc(S(=O)(=O)Nc2cnc3ccccc3n2)cc1)c1cccc(OC(F)F)c1	-18.4	56.9*	100.0	0.0	97.0	1.3
COc1ccc(Cl)cc1NC(=O)c1cccc(-n2cnnn2)c1	·	-2.2	·	·	·	·
CC(NC(=O)COC(=O)c1cc2ccccc2cc1O)c1ccccc1 (configuration not stated)	·	24.0*	·	·	·	1.1
CCCN1C2CCCC1CC(NC(=O)c1cccc([N+](=O)[O-])c1)C2 (configuration not stated)	2.4	-2.7	100.0	7.0	100.0	·
O=C(NCc1ccco1)/C(=C/C=C/c1ccccc1)NC(=O)c1ccco1	-4.8	1.8	93.0	-8.0	98.0	·
Cc1cc(=O)oc2cc(O)cc(OCc3ccccc3)c12	·	-25.7	·	·	·	·
O=C(NNC(=O)c1ccc(-c2ccccc2)cc1)Nc1ccc(F)cc1F	-5.3	30.0*	105.0	4.0	103.0	-3.0
CCN1CCN(Cc2ccc(NC(=O)c3cc(NC(=O)N4CCNC4=O)cc(OC)c3)cc2C(F)(F)F)CC1	·	-28.1	99.0	7.0	113.0	·
CC(=O)c1ccc(C(=O)N(CCN(C)C)c2nc3c(Cl)cccc3s2)cc1	5.5	1.6	127.0	17.0	107.0	·
COc1ccc(C(=O)Cn2cnc3ccc(Cl)cc3c2=O)cc1F	-2.0	26.0*	104.0	3.0	101.0	0.3
COc1ccc([N+](=O)[O-])cc1NC(=O)c1ccc(Br)s1	11.1	58.7*	96.0	-3.0	98.0	4.2
COc1cc(C(=O)N/N=C/c2ccc(OC(=O)c3ccccc3Cl)c(OC)c2)ccc1O	-35.6	24.6*	101.0	1.0	104.0	2.0
Cc1ccnc(NCn2nnc3ccccc32)c1	0.9	3.5	89.0	-13.0	83.0	·
S=c1nc(-c2ccc(Br)cc2)[nH]c2ccccc12	-6.9	45.4*	89.0	-5.0	92.0	-1.3
O=C(Cc1ccc2ccccc2c1)Nc1ccccc1Br	-3.1	-1.3	99.0	2.0	93.0	·
CCC(C)(C)C1CCC2(CC1)NC(=O)N(CC(=O)N1CCN(S(=O)(=O)c3cc(C)ccc3C)CC1)C2=O (configuration not stated)	-10.2	45.3*	106.0	5.0	104.0	5.9

Screens deposited in PubChem by several laboratories.
